Data taken from PubChem BioAssay (EPA / NIEHS).
Results filed as inconclusive are left out. The source made the active and inactive calls. How the source made its calls, unless noted: active means hit-call score of the fitted dose curve at least 0.9, where 1 is the maximum; inconclusive means response in the unintended direction; inactive means score below 0.9.

Experiments:
[1] = read-out: Vascular cell adhesion molecule 1 (VCAM1), VCAM1 (gene 7412); assay: BSK_MyoF_VCAM1: BioMAP Diversity Plus: MyoF Assay for Vascular cell adhesion molecule 1 (VCAM1) Biomarker Activity (AID 2284231; active means hit-call score of the fitted dose curve at least 0.9, where 1 is the maximum; inactive means score below 0.9); conditions: primary human lung fibroblasts
Method in brief: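 VCAM-1 levels, lung fibroblasts, ELISA, 24 h exposure, increase scored relative to DMSO.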

[2] = read-out: Actin alpha 1 (ACTA1), ACTA1 (gene 58); assay: BSK_MyoF_ACTA1: BioMAP Diversity Plus: MyoF Assay for Actin alpha 1 (ACTA1) Biomarker Activity (AID 2284244; active means hit-call score of the fitted dose curve at least 0.9, where 1 is the maximum; inactive means score below 0.9); conditions: primary human lung fibroblasts
Method in brief: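 ELISA read-out of a-SMA in primary human lung fibroblast cultures, 24 h post-dosing. Activity scored in the positive direction versus DMSO baseline.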

[3] = read-out: Plasminogen activator inhibitor-1 (PAI1), SERPINE1 (gene 5054); assay: BSK_MyoF_PAI1: BioMAP Diversity Plus: MyoF Assay for Plasminogen activator inhibitor-1 (PAI1) Biomarker Activity (AID 2284256; active means hit-call score of the fitted dose curve at least 0.9, where 1 is the maximum; inactive means score below 0.9); conditions: primary human lung fibroblasts
Method in brief: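 In this multiplexed primary-cell system, fibroblasts from human lung received compound for 24 h before ELISA detection of PAI-1; overt toxicity was checked by SRB (0.1%, TCA-fixed, 560 nm) in parallel wells.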

[4] = read-out: Interleukin-8 (IL8), CXCL8 (gene 3576); assay: BSK_MyoF_IL8: BioMAP Diversity Plus: MyoF Assay for Interleukin-8 (IL8) Biomarker Activity (AID 2284261; active means hit-call score of the fitted dose curve at least 0.9, where 1 is the maximum; inactive means score below 0.9); conditions: primary human lung fibroblasts
Method in brief: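 DMSO-normalised, upward-fitted IL-8 ELISA signal; human lung fibroblasts, 24 h chemical treatment.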

[5] = BSK_MyoF_SRB: Viability Assessment in the BioMAP Diversity Plus: MyoF Assay (AID 2284267; active means hit-call score of the fitted dose curve at least 0.9, where 1 is the maximum; inactive means score below 0.9;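 further: total protein by SRB absorbance in parallel cultures as cytotoxicity measure; cells assessed 24 h after compound addition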); conditions: primary human lung fibroblasts
Method in brief: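 Lung fibroblast cultures, 24 h post-dose; fix 10% TCA, stain 0.1% SRB, read 560 nm. Signal = total protein as cytotoxicity measure; fitted relative to DMSO negative control.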

[6] = target: Estrogen receptor (Homo sapiens) (UniProt P03372); assay: ATG_ERa_TRANS: Attagene TRANS-FACTORIAL HepG2 Assay for human Estrogen Receptor alpha (ERa) (AID 2282970); conditions: HepG2 Attagene TRANS ERa GAL4 reporter, mRNA
Method in brief: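 Signal derives from fluorescence of labelled reporter PCR fragments separated by capillary electrophoresis. HepG2 cells transiently carrying multiple GAL4-UAS reporter units were treated 24 hours, and induction above DMSO baseline was fitted as activity.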

[7] = target: human Peripheral-type Benzodiazepine Receptor (PBR), TSPO (gene 706) (UniProt P30536); assay: NVS_MP_hPBR: NovaScreen (NVS) Membrane Protein Assay for human Peripheral-type Benzodiazepine Receptor (PBR) (AID 2283331);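 further: hits reduce radioligand binding relative to DMSO baseline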
Method in brief: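 Cell-free binding to human colonic membrane preparations measured by filter-based scintillation counting after 1 h. Compounds first run at 25 uM in duplicate, then concentration series for actives; signal loss against DMSO baseline.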

[8] = target: Glucocorticoid receptor (Homo sapiens) (UniProt P04150); assay: ATG_GR_TRANS: Attagene TRANS-FACTORIAL HepG2 Assay for human Glucocorticoid Receptor (GR) (AID 2282978); conditions: HepG2 Attagene TRANS GR reporter, mRNA transcription;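 further: activators score as hits since higher reporter transcript over DMSO is fitted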
Method in brief: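 Multiplexed TRANS reporter system, HepG2; 24 h exposure; RNA → oligo(dT) RT → reporter-specific PCR → 6-FAM primer extension → HpaI cut → CE fluorescence. Gain-of-signal vs DMSO.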

[9] = target: Retinoic acid receptor alpha (Homo sapiens) (UniProt P10276); assay: ATG_RARa_TRANS: Attagene TRANS-FACTORIAL HepG2 Assay for human Retinoic Acid Receptor alpha (RARa) (AID 2283005)
Method in brief: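 Reporter transcripts, measured by RT-PCR with fluorescent labeling and capillary electrophoresis after 24 h dosing, reflect activity of an exogenous human RARa–GAL4 fusion in transiently transfected HepG2. Fitted for increase relative to DMSO.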

[10] = target: Nuclear receptor subfamily 1 group I member 2 (Homo sapiens) (UniProt O75469); assay: NVS_NR_hPXR: NovaScreen (NVS) Nuclear Receptor Binding Assay for human Pregnane X Receptor (PXR) (AID 2283365);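 further: a drop in FRET signal versus DMSO baseline means the compound binds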
Method in brief: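 Read-out: TR-FRET, human PXR, 2 h post-dosing, cell-free. Loss of signal vs DMSO taken as binding activity; 25 uM primary, concentration series secondary.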

[11] = target: Bile acid receptor (Homo sapiens) (UniProt Q96RI1); assay: OT_FXR_FXRSRC1_1440: Odyssey Thera (OT) 24-hour HEK293T Protein-Complementation Assay for Farnesoid X receptor/SRC-1 Co-activator (AID 2283384)
Method in brief: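 Fluorescence readout, 24 h post-dose, HEK293T; FXR and SRC-1 fused to complementary reporter fragments, association reconstitutes signal. Positive-direction fit vs DMSO baseline.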

[12] = CEETOX_H295R_MTT_cell_viability: Viability Assessment in the CeeTox HT-H295R MTT Assay (AID 2283718; active means hit-call score of the fitted dose curve at least 0.9, where 1 is the maximum; inactive means score below 0.9;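 on AC50: curve fitted both ways so AC50 may mark viability loss or gain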)
Method in brief: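 MTT reduction (0.5 mg/ml, 4 h at 37 C; absorbance at 570 and 650 nm) gave viability as background-corrected percent change versus controls. H295R cells had 48 h forskolin (10 uM) prestimulation, then 48 h chemical exposure at 0.1% DMSO.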

[13] = CCTE_Deisenroth_AIME_384WELL_CTox_Inactive: Cytotoxicity Assessment (CTOX) in CCTE's 384-well Estrogen Receptor Transactivation Assay without AIME metabolic competence (metabolism negative), Deisenroth Lab (AID 2284039);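 further: cell viability via live-cell protease substrate cleaved to fluorescent probe; cells exposed 24 h to medium preincubated 2 h with alginate-water beads without S9; loss of fluorescence signal means loss of viability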
Method in brief: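 VM7Luc4E2 human breast cells received conditioned medium from a 2 h incubation of chemical with alginate-water microspheres (no S9), then were exposed 24 h. Viability was read as protease-substrate cleavage to a fluorescent probe; loss of signal was fitted bidirectionally over 0.002–200 uM.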

[14] = target: human Retinoic Acid Receptor beta (RARb), RARB (gene 5915) (UniProt P10826); assay: ATG_RARb_TRANS: Attagene TRANS-FACTORIAL HepG2 Assay for human Retinoic Acid Receptor beta (AID 2283004)
Method in brief: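 Fluorescent capillary-electrophoresis detection of GAL4-UAS reporter mRNA defines the endpoint, with induction over DMSO-treated wells scored as activity. Transiently transfected human hepatoma HepG2 cells expressing exogenous NR–Gal4 proteins are exposed to test chemicals for 24 h.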

[15] = target: human Retinoic Acid Receptor gamma (RARg), RARG (gene 5916) (UniProt P13631); assay: ATG_RARg_TRANS: Attagene TRANS-FACTORIAL HepG2 Assay for human Retinoic Acid Receptor gamma (RARg) (AID 2283009)
Method in brief: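 Readout: reporter transcript levels via RT-PCR, 6-FAM primer-extension labelling, HpaI digestion and capillary electrophoresis. Cells: HepG2 carrying transfected RARg-GAL4 chimera plus UAS reporter set. Dosing 24 h; DMSO negative control.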

[16] = target: rat Thyrotropin Releasing Hormone Receptor (TRH), Trhr (gene 25570) (UniProt Q01717); assay: NVS_GPCR_rTRH: NovaScreen (NVS) G Protein-Coupled Receptor Assay for rat Thyrotropin Releasing Hormone Receptor (TRH) (AID 2283329);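 further: hit means lower bound tracer signal versus DMSO baseline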
Method in brief: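 Cell-free radioligand binding on rat forebrain membranes; bound tracer measured by filter-based scintillation counting 4 hours after dosing. Loss of signal versus DMSO baseline indicates displacement; primary screen at 25 uM in duplicate, actives then run in concentration series.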

[17] = tested on: Thyroperoxidase (TPO), gene 54314; assay: CCTE_Simmons_AUR_rTPO: CCTE's Amplex UltraRed Assay for Thyroperoxidase (TPO) Inhibition, Simmons Lab (AID 2283662);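 further: potency for loss of signal meaning inhibition of peroxidase activity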
Method in brief: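 Rat thyroid microsomal TPO + 25 uM AUR in 200 mM K phosphate; cpd 5 nM–87.5 uM [final], 8 conc, 0.5% DMSO; 300 uM H2O2 starts rxn; 37C dark 30 min; endpoint FI 544/590 nm; n=3.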

[18] = CCTE_Simmons_CellTiterGLO_HEK293T: Viability Assessment in CCTE's Assays for Thyroperoxidase (TPO) Inhibition, Simmons Lab (AID 2283665);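 further: cells exposed to compound for 24 h before readout; actives reduce ATP signal below DMSO vehicle meaning cytotoxicity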
Method in brief: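 Luminescent ATP readout (CellTiter-Glo, 20 min at room temperature) after 24 hr exposure of HEK293T cells to 5 nM–87.5 uM final compound; signal loss relative to DMSO vehicle indicated cytotoxicity; dichlone titrated as positive control.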

[19] = target: Luciferin 4-monooxygenase (Photinus pyralis) (UniProt P08659); assay: CCTE_Simmons_QuantiLum_inhib_2: CCTE's Firefly Luciferase Inhibition Assay, Simmons Lab (AID 2283767);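 further: potency for inhibitors that lower luciferase luminescence relative to DMSO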
Method in brief: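 Cell-free QuantiLum luciferase, 5 ng/well; compounds 5 nM–87.5 uM final, 8 conc, 0.5% DMSO; 30 min, 37C, dark. Detection reagent (150 uM D-luciferin, 147 uM dATP, CoA, DTT, pH 7.8 final) injected per well, kinetic luminescence. Triplicate biological replicates.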

[20] = target: Androgen receptor (Homo sapiens) (UniProt P10275); assay: ATG_AR_TRANS: Attagene TRANS-FACTORIAL HepG2 Assay for human Androgen Receptor (AR) (AID 2282973); conditions: HepG2 Attagene TRANS-FACTORIAL AR reporter transcription
Method in brief: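 Chimeric nuclear receptor–Gal4 activity was assessed in human HepG2 hepatocytes after 24 h chemical dosing. Induced reporter mRNA was detected via labelled RT-PCR fragments on capillary electrophoresis, and gain of signal was analysed against DMSO.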

Measured: AC50

Sequence of Estrogen receptor (Homo sapiens) (P03372 whole entry, looked up, the tested form may be a part): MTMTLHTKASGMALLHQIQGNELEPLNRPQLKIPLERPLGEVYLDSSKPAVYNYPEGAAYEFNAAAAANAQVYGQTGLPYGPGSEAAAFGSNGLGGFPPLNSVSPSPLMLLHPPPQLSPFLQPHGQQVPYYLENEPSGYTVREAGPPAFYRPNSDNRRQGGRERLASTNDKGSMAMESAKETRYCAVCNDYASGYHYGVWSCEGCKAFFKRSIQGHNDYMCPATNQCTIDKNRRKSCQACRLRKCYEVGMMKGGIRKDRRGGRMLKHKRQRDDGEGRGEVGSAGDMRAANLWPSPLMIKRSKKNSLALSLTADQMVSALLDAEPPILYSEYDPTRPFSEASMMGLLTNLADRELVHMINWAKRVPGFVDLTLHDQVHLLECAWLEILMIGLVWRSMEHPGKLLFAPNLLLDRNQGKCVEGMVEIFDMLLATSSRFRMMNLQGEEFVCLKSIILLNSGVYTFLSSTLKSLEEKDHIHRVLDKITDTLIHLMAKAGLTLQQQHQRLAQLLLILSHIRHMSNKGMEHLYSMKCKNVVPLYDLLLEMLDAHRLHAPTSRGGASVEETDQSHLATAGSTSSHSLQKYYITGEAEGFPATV
Sequence of Nuclear receptor subfamily 1 group I member 2 (Homo sapiens) (O75469 whole entry, looked up): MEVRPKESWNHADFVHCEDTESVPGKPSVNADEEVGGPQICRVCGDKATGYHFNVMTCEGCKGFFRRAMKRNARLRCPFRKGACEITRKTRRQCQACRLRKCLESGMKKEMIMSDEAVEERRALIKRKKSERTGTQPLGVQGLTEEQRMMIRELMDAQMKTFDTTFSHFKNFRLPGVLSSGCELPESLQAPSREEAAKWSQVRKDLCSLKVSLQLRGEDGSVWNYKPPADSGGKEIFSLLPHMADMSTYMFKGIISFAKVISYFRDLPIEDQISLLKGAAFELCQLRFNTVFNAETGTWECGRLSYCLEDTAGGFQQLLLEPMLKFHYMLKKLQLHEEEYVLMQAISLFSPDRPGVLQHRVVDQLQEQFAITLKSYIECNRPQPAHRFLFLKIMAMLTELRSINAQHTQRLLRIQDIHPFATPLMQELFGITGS
Sequence of Androgen receptor (Homo sapiens) (P10275 whole entry, looked up, the tested form may be a part): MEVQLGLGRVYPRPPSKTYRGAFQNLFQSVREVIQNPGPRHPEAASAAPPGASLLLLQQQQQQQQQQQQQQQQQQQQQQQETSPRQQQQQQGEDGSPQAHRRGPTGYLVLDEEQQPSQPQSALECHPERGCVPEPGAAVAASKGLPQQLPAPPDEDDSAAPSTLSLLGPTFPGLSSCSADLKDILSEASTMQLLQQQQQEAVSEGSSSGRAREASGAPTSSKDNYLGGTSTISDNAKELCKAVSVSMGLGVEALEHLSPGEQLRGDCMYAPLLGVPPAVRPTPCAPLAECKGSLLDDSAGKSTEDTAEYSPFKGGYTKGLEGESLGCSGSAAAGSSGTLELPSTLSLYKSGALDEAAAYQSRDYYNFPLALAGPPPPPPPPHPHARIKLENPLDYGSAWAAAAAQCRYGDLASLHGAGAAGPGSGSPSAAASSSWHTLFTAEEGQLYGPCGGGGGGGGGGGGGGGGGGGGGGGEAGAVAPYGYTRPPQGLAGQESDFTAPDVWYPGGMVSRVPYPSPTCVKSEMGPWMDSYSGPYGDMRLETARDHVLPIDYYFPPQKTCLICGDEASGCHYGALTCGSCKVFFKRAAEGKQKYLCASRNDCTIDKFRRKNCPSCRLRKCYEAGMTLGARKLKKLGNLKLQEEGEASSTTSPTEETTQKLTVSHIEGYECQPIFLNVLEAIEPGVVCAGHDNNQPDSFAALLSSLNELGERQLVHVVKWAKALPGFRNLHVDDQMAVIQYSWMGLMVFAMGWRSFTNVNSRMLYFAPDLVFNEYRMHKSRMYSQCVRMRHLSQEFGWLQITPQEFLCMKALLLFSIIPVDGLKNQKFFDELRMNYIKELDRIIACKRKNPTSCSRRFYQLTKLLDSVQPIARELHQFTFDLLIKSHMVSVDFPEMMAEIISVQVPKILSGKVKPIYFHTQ
Sequence of Glucocorticoid receptor (Homo sapiens) (P04150 whole entry, looked up): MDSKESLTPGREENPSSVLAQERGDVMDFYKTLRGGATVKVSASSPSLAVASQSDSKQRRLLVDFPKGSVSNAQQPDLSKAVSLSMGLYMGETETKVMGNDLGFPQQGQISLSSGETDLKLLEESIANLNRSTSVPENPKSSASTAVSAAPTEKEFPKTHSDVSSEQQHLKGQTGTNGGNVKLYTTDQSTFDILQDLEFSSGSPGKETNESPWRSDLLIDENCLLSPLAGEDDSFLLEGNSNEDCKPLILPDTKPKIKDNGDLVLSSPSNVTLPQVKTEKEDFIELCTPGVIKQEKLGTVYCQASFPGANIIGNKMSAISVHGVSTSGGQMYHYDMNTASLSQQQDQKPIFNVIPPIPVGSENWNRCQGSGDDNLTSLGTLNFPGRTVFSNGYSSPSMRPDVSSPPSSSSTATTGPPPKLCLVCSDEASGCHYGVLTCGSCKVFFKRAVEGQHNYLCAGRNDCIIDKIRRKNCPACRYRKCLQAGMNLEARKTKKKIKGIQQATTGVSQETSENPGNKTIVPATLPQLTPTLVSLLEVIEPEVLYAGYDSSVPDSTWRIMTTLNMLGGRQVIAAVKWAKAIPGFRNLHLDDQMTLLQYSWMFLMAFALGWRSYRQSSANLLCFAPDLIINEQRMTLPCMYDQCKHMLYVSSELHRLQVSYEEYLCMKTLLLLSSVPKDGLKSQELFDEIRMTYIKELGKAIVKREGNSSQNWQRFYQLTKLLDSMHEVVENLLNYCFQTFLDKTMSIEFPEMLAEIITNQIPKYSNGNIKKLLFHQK
Sequence of rat Thyrotropin Releasing Hormone Receptor (TRH), Trhr (gene 25570) (Q01717 whole entry, looked up): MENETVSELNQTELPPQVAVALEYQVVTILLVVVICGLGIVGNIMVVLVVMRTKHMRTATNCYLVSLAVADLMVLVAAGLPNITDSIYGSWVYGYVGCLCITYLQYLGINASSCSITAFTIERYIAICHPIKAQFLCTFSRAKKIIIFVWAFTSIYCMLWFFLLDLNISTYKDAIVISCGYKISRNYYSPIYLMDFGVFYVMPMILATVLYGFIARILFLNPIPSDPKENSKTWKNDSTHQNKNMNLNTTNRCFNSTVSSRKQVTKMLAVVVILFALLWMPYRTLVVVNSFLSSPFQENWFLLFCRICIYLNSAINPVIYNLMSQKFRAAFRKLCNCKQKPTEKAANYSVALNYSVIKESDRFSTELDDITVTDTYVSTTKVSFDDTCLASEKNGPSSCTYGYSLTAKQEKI
Sequence of human Retinoic Acid Receptor beta (RARb), RARB (gene 5915) (P10826 whole entry, looked up, the tested form may be a part): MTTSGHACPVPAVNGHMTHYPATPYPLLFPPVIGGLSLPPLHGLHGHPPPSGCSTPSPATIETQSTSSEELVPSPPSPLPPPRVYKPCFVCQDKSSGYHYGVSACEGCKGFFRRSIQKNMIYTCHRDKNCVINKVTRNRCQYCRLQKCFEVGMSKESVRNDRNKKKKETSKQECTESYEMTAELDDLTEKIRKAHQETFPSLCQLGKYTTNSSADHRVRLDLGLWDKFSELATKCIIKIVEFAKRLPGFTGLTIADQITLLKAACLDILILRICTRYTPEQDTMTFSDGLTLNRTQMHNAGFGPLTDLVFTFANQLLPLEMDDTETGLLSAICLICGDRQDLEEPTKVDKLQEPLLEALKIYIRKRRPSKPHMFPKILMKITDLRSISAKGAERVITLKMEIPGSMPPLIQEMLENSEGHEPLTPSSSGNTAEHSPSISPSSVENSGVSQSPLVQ
Sequence of human Peripheral-type Benzodiazepine Receptor (PBR), TSPO (gene 706) (P30536 whole entry, looked up): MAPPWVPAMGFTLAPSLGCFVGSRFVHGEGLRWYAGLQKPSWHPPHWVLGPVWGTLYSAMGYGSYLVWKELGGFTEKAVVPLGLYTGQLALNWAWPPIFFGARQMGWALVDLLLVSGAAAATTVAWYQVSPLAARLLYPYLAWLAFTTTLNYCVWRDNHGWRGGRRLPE
Sequence of Bile acid receptor (Homo sapiens) (Q96RI1 whole entry, looked up, the tested form may be a part): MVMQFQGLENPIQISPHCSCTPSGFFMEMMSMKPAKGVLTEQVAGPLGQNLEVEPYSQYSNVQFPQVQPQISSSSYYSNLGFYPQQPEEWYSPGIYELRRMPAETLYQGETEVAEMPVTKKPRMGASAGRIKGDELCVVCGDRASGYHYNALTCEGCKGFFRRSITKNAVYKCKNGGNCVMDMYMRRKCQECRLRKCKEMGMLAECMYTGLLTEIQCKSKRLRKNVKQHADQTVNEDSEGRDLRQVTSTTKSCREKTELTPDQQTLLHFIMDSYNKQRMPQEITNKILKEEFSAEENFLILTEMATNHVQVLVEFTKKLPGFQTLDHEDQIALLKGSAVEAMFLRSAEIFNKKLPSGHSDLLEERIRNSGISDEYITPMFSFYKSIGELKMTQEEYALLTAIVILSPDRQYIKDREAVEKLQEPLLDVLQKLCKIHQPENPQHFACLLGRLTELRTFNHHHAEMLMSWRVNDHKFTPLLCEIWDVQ
Sequence of Retinoic acid receptor alpha (Homo sapiens) (P10276 whole entry, looked up, the tested form may be a part): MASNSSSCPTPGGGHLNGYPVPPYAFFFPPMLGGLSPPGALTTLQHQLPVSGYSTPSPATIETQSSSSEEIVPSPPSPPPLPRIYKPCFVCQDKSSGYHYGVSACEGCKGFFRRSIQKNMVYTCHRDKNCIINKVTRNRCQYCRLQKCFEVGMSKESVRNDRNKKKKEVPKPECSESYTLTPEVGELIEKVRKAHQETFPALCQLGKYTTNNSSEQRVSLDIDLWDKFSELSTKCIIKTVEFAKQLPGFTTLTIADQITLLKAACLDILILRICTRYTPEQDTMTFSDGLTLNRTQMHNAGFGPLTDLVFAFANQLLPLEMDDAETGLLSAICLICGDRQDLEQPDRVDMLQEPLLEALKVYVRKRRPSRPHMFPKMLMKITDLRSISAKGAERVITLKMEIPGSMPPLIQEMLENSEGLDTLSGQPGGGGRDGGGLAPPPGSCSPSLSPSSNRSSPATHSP

CC(=O)/C=C/c1ccccc1
inactive: [1] | [2] | [3] | [4] | [5]

CC(C)CCCCCCCOP(=O)(Oc1ccccc1)Oc1ccccc1
active: [6] 5.78 µM | [7] 6.03 µM | [1] 8.84 µM | [2] 8.22 µM | [3] 12.8 µM | [4] 5.07 µM | [5] 11.3 µM

CCCCCCCCCCCC#N
active: [1] 30.7 µM | [2] 26.5 µM | [5] 30.5 µM
inactive: [8] | [4]

O=P1(NCCCl)OCCCN1CCCl (stereo unspecified)
inactive: [9] | [1] | [2] | [3] | [4] | [5]

Cc1cc(C)c(C2=C(OC(=O)CC(C)(C)C)C3(CCCC3)OC2=O)c(C)c1
active: [12] 93.1 µM
inactive: [6] | [10] | [11] | [13]

CCOP(=O)(OCC)OCC
inactive: [8] | [14] | [9] | [15]

CSc1nc(N=[N+]=[N-])nc(NC(C)C)n1
inactive: [6]

CCCCCCCCCCCCCCCC[N+](C)(C)C
active: [7] 12.3 µM | [10] 0.899 µM | [17] 51.5 µM | [18] 10.2 µM | [19] 92.4 µM | [13] 100 µM
inactive: [16]

CCC(C)c1cc(C(C)(C)C)cc(-n2nc3ccccc3n2)c1O (stereo unspecified)
inactive: [20]

COC(=O)c1ccccc1S(=O)(=O)NC(=O)Nc1nc(C)cc(C)n1
inactive: [8] | [14] | [15]

C=CCN(CC=C)C(=O)C(Cl)Cl
inactive: [16] | [13] | [1] | [2] | [3] | [4] | [5]

CC[N+](=O)[O-]
inactive: [14]

Cc1ccc(C)c2ccccc12
inactive: [20] | [10] | [11] | [13]

CC(=O)C=Cc1ccccc1
inactive: [16]

CC(C)(C)C(O)C(Oc1ccc(-c2ccccc2)cc1)n1cncn1 (stereo unspecified)
active: [1] 30 µM | [2] 34.5 µM | [5] 32 µM
inactive: [6] | [20] | [7] | [12] | [3] | [4]

CC(C)[C@@H](C(=O)O[C@@H](C#N)c1cccc(Oc2ccccc2)c1)c1ccc(Cl)cc1
inactive: [10] | [12]

C[C@]12CC[C@H](O)C[C@H]1CC[C@@H]1[C@@H]2C[C@@H](O)[C@]2(C)[C@@H](C3=CC(=O)OC3)CC[C@]12O
active: [12] 2.57 µM
inactive: [20]

CC(C)C(=O)Cl
inactive: [20]
